Assay results taken from PubChem BioAssay (NCATS).
Records with an inconclusive call do not appear. A call without a number means that no potency is given here. Active and inactive are the calls of the source. The call rests on the fitted dose curve; in most records, active means well fitted cell-killing curve with a large enough effect; inconclusive means small, poorly fitted or top-dose-only effect; inactive means flat fitted curve, though single readings scatter. Numbered stars: 1 amine (or outer) side, 2 acyl side, 3 side chain; on linkers, the order of the positions; unused ones are H or OH. Bridge positions count the residues as written; N and C are the ends. Square brackets hold non-standard residues; d marks the D form. Peptide text beside a SMILES is read from it. I, II: the chains in the order shown. Actinocin(9to1) = Cc1c2oc3c(C)ccc(C(=O)[*:1])c3nc-2c(C(=O)[*:2])c(N)c1=O; NMeV = CN[C@H](C(=O)O)C(C)C; Sar = CNCC(=O)O

Key:
[1] = Cell Viability - LYMP2-009 (AID 968); further: nearly all actives have a fitted effect of over 55% in size
[2] = Cell Viability - LYMP2-013 (AID 970); further: nearly all actives have a fitted effect of over 55% in size
Procedure, shortened: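 Human lymphoblastoid cells, 2500/well, were preincubated 5 hr at 37 C, then treated with compounds for 24 hr at 37 C in complete medium. Intracellular ATP was read by CellTiter-Glo luminescence; AC50 from Hill-equation fits of concentration-response data.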

[3] = Cell Viability - LYMP2-017 (AID 972); further: nearly all actives have a fitted effect of over 55% in size
Procedure, shortened: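 Human lymphoblastoid cells (2500/well) were seeded in complete medium, held 5 hr at 37 C, then exposed to compounds for 24 hr at 37 C. Intracellular ATP was read by CellTiter-Glo luminescence after 30 min at room temperature, with AC50 values from Hill-equation fits.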

[4] = Cell Viability - LYMP2-019 (AID 973); further: nearly all actives have a fitted effect of over 55% in size
Procedure, shortened: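 Human lymphoblastoid cells were seeded at 2500 cells/well, preincubated 5 hr at 37 C, then exposed to compounds for 24 hr at 37 C in complete medium. Intracellular ATP was measured by CellTiter-Glo luminescence; AC50 from Hill fits.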

[5] = Cell Viability - LYMP2-011 (AID 969); further: nearly all actives have a fitted effect of over 60% in size
Procedure, shortened: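 Human lymphoblastoid cells (2500/well) were plated in complete medium, preincubated 5 hr at 37 C, then exposed to compounds for 24 hr at 37 C. Intracellular ATP was read by CellTiter-Glo luminescence, and AC50 came from Hill-equation concentration-response fits.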

[6] = Cell Viability - LYMP2-015 (AID 971); further: nearly all actives have a fitted effect of over 55% in size
Procedure, shortened: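 Human lymphoblastoid cells (2500/well) in complete medium were preincubated 5 hr at 37 C, then compound-treated 24 hr at 37 C. Intracellular ATP was read by CellTiter-Glo luminescence after 30 min at room temperature; AC50 came from Hill-equation concentration-response fits.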

[7] = Cell Viability - LYMP2-021 (AID 974)
Procedure, shortened: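 Human lymphoblastoid cells (2500/well) were preincubated 5 hr at 37 C, then exposed to compounds for 24 hr at 37 C in complete medium. Intracellular ATP was read by CellTiter-Glo luminescence; AC50 came from Hill-equation fits of concentration-response data.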

[8] = Cell Viability - LYMP2-023 (AID 975); further: nearly all actives have a fitted effect of over 55% in size
Procedure, shortened: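 Human lymphoblastoid cells (2500/well) were preincubated 5 hr at 37 C, then exposed to compounds for 24 hr at 37 C in complete medium. Cellular ATP was read by CellTiter-Glo luminescence, and AC50 came from Hill-equation fits.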

[9] = Cell Viability - LYMP2-025 (AID 976)
Procedure, shortened: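 Human lymphoblastoid LYMP2-025 cells (2500/well) were pre-incubated 5 hr at 37 C, then treated with compounds for 24 hr at 37 C in complete medium. Viability was read as intracellular ATP by CellTiter-Glo luminescence; AC50 from Hill fits.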

[10] = Cell Viability - LYMP2-002 (AID 977);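 further: compound exposure lasted 24 h at 37 °C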
Procedure, shortened: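 Human lymphoblastoid LYMP2-002 cells, 2500 per well, exposed to compounds for 24 h at 37 C in complete medium; viability read as intracellular ATP by CellTiter-Glo luminescence, AC50 from Hill fits.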
Potency means the concentration at half of the fitted maximal effect.

| Structure (SMILES) | Potency [1] | Potency [2] | Potency [3] | Potency [4] | Potency [5] | Potency [6] | Potency [7] | Potency [8] | Potency [9] | Potency [10] |
| --- | --- | --- | --- | --- | --- | --- | --- | --- | --- | --- |
| COc1cccc2c1C(=O)c1c(O)c3c(c(O)c1C2=O)C[C@@](O)(C(C)=O)C[C@@H]3O[C@H]1C[C@H](N)[C@H](O)[C@H](C)O1 | 0.251 µM (active) | 2 µM (active) | 0.631 µM (active) | 3.98 µM (active) | – | – | – | – | – | – |
| CC(=O)O[C@]1(C(C)=O)CC[C@H]2[C@@H]3C[C@H](C)C4=CC(=O)CC[C@]4(C)[C@H]3CC[C@@]21C | 39.8 µM (active) | 31.6 µM (active) | 31.6 µM (active) | – | 39.8 µM (active) | 39.8 µM (active) | 39.8 µM (active) | – | – | – |
| CC(=O)Oc1ccc(C(c2ccc(OC(C)=O)cc2)c2ccccn2)cc1 | inactive | inactive | inactive | inactive | inactive | inactive | inactive | inactive | inactive | inactive |
| CCCCCCc1ccc(O)cc1O | inactive | inactive | inactive | inactive | inactive | inactive | inactive | inactive | inactive | inactive |
| Oc1ccc(O)cc1 | 50.1 µM (active) | – | 39.8 µM (active) | – | 39.8 µM (active) | 50.1 µM (active) | 50.1 µM (active) | inactive | inactive | – |
| CC(C)(C)CC(C)(C)c1ccc(OCCOCC[N+](C)(C)Cc2ccccc2)cc1 | 31.6 µM (active) | 25.1 µM (active) | 31.6 µM (active) | 39.8 µM (active) | 31.6 µM (active) | 25.1 µM (active) | 31.6 µM (active) | 39.8 µM (active) | 39.8 µM (active) | 25.1 µM (active) |
| O=C1OC(c2ccc(O)cc2)(c2ccc(O)cc2)c2ccccc21 | inactive | inactive | inactive | inactive | inactive | inactive | inactive | inactive | inactive | inactive |
| C=CCc1ccc(O)c(OC)c1 | inactive | inactive | inactive | inactive | inactive | inactive | inactive | inactive | inactive | inactive |
| O=c1ccc2ccccc2o1 | inactive | inactive | inactive | inactive | inactive | inactive | inactive | inactive | inactive | inactive |
| CC/C(=C(/CC)c1ccc(O)cc1)c1ccc(O)cc1 | inactive | inactive | inactive | inactive | inactive | inactive | inactive | inactive | inactive | inactive |
| Nc1ccc(C(=O)O)cc1 | inactive | inactive | inactive | inactive | inactive | inactive | inactive | inactive | inactive | inactive |
| Oc1c(Cl)cc(Cl)cc1Sc1cc(Cl)cc(Cl)c1O | 50.1 µM (active) | 50.1 µM (active) | – | – | – | – | 39.8 µM (active) | – | – | – |
| NC(=NCCCCCCN=C(N)/N=C(\N)Nc1ccc(Cl)cc1)/N=C(\N)Nc1ccc(Cl)cc1 | 50.1 µM (active) | 39.8 µM (active) | 39.8 µM (active) | – | 39.8 µM (active) | 39.8 µM (active) | 39.8 µM (active) | 50.1 µM (active) | – | – |
| COc1cccc2c1C(=O)c1c(O)c3c(c(O)c1C2=O)C[C@@](O)(C(=O)CO)C[C@@H]3O[C@H]1C[C@H](N)[C@H](O)[C@H](C)O1 | 0.251 µM (active) | 1 µM (active) | 0.631 µM (active) | 0.631 µM (active) | 0.251 µM (active) | 0.158 µM (active) | 0.398 µM (active) | 0.398 µM (active) | 0.501 µM (active) | 0.251 µM (active) |
| Oc1c(I)cc(Cl)c2cccnc12 | – | – | – | – | – | – | – | – | inactive | – |
| COC1=CC(=O)C[C@@H](C)[C@]12Oc1c(Cl)c(OC)cc(OC)c1C2=O | inactive | inactive | inactive | inactive | inactive | inactive | inactive | inactive | inactive | inactive |
| CN(C)/N=N/c1nc[nH]c1C(N)=O | inactive | inactive | inactive | inactive | inactive | inactive | inactive | inactive | inactive | inactive |
| C=C(CC)C(=O)c1ccc(OCC(=O)O)c(Cl)c1Cl | 50.1 µM (active) | 50.1 µM (active) | 50.1 µM (active) | 39.8 µM (active) | 50.1 µM (active) | 50.1 µM (active) | 39.8 µM (active) | – | – | – |
| Cc1c2oc3c(C)ccc(C(=O)N[C@@H]4C(=O)N[C@H](C(C)C)C(=O)N5CCC[C@H]5C(=O)N(C)CC(=O)N(C)[C@@H](C(C)C)C(=O)O[C@@H]4C)c3nc-2c(C(=O)N[C@@H]2C(=O)N[C@H](C(C)C)C(=O)N3CCC[C@H]3C(=O)N(C)CC(=O)N(C)[C@@H](C(C)C)C(=O)O[C@@H]2C)c(N)c1=O (I: T[dV]P[Sar][NMeV] / II: T[dV]P[Sar][NMeV]; ester I:1-I:C, II:1-II:C; linker I:N-II:N via Actinocin(9to1)) | – | – | 0.01 µM (active) | – | – | – | 0.0025 µM (active) | – | – | – |
| O=C(O)CCCCC(=O)O | inactive | inactive | inactive | inactive | inactive | inactive | inactive | inactive | inactive | inactive |
| C[C@]12CC[C@@H]3c4ccc(O)cc4CC[C@H]3[C@@H]1CC[C@@H]2O | inactive | inactive | inactive | inactive | inactive | inactive | inactive | inactive | inactive | – |
| CC(O)C(=O)O (stereo unspecified) | inactive | inactive | inactive | inactive | inactive | inactive | inactive | inactive | inactive | inactive |
